Assay outcomes as filed in PubChem.
ID4 SMM – binders of human ID4 protein, primary screen, biochemical, small molecule microarray, single point | Flag-ID4 binding, fluorescence F/B | calls only | 1.2% of 31,000 active | AID 624137, 2012; call rule not given here;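 note: a binder raises fluorescence above local background on the spot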
Target sequence (P47928 whole entry, looked up): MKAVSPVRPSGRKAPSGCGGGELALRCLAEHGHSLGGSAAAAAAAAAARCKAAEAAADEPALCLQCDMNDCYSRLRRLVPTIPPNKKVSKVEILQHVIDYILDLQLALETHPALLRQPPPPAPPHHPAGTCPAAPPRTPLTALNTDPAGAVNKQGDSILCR
mut p53 react – mutant p53 pathway re-activators, primary screen, cell-based, SW480, luciferase, single point, HTS; SW480 PUMA-promoter luciferase, p53 mutant reactivation; activation, % at 9.98 µM; 1.5% of 28,000 active; AID 624151, 2012; in the data active = activation above about 52%
Active calls of the source: *; i = inactive; / = no result given; + = active, no number. The list is not random: actives were taken first. Their share in the collection is about 2.3%.

SMILES	ID4 SMM	mut p53 react
Cc1cc(C)n(CC(O)Cn2ccc3ccccc32)n1 (stereo unspecified)	+	-12
Clc1ccccc1OCCSc1nnc(-c2cccnc2)n1-c1ccccc1	i	2
CC(=O)c1cccc(N(CC(=O)Nc2c(C)cccc2C)S(C)(=O)=O)c1	i	1
COc1ccc(OC)c(S(=O)(=O)N2CCC(C(=O)Nc3c(C)cc(C)cc3C)CC2)c1	i	-9
CCOC(=O)c1ccccc1NC(=O)c1cc(Cl)ccc1NC(=O)c1ccc(OC)cc1	i	-8
O=C(COc1ccc(Br)cc1)Nc1ccc2oc(-c3ccc(F)cc3)nc2c1	i	69*
C[C@@H]1CN([C@@H](C)CO)S(=O)(=O)c2ccc(-c3cccc(C(=O)N(C)C)c3)cc2O[C@H]1CN(C)C(=O)Nc1ccc(F)cc1	/	5
COc1ccc(NC(=O)N(C)C[C@@H]2Oc3cc(-c4ccncc4)ccc3S(=O)(=O)N([C@H](C)CO)C[C@H]2C)cc1	+	-6
Nc1nc(SCC(=O)c2ccccc2)nc2sc3c(c12)CCC3	i	113*
C[C@@H]1CN([C@H](C)CO)C(=O)c2cc(NC(=O)Nc3ccc4c(c3)OCO4)ccc2O[C@@H]1CN(C)Cc1ccncc1	i	-5
CSc1ccccc1NC(=O)Cn1c(-c2nonc2N)nc2ccccc21	i	-71
COc1ccc(NCC(O)Cn2ccc3ccccc32)cc1 (stereo unspecified)	i	16
COc1ccc(C(=O)NCC(=O)Nc2cccc(C(F)(F)F)c2)cc1	i	-8
CC(=O)O[C@H]1[C@H](Oc2ccccc2COC(=O)C2(O)C=CCCC2=O)O[C@H](COC(=O)C2(O)C=CCCC2=O)[C@@H](O)[C@@H]1O (stereo partly specified)	i	/
C[C@@H]1CCCCO[C@@H](CN(C)C(=O)Nc2ccccc2)[C@H](C)CN([C@H](C)CO)C(=O)c2cc(NC(=O)Nc3ccccc3)ccc2O1	+	-39
O=C(CSc1nnnn1-c1ccccc1)Nc1cc(Cl)ccc1C(=O)O	i	-6
COc1ccc(S(=O)(=O)N(CC(=O)O)C2CCCCC2)cc1Cl	i	0
Cc1cc(=O)[nH]c(SC(C)C(=O)Nc2cccc(Cl)c2)n1 (stereo unspecified)	i	-1
Cc1cc(Nc2cnn(-c3nc4ccccc4o3)c(=O)c2Cl)ccc1Br	i	-16
COc1cccc(OCc2nc(-c3ccccc3)no2)c1	i	112*
Cc1nc2cc(NC(=O)NCc3ccco3)ccc2o1	i	58*
CC(=O)Oc1ccc(NC(=O)COc2cccc(C)c2C)c(C(=O)O)c1	i	-6
CCOc1ccc(-n2c(SCC(=O)Nc3ccc(Cl)cc3)nc3ccccc3c2=O)cc1	i	4
Cc1ccc(-c2nnc(SCC(=O)Nc3ccccc3F)n2C)cc1	i	60*
O=[N+]([O-])c1cccc(COc2ccc(-c3cnc4ccccc4n3)cc2)c1	i	63*
SMILES	ID4 SMM	mut p53 react
Cc1sc2ncn(CC(=O)Nc3ccc(F)c(Cl)c3)c(=O)c2c1C	i	-11
CCn1c(SCC(=O)Nc2c(C)cccc2C)nnc1-c1cnccn1	+	-3
CCc1cccc(OCC(=O)Nc2ccc(OC)cc2[N+](=O)[O-])c1	i	91*
COc1cc(CO)ccc1OCC(=O)Nc1ccc(C)cc1	i	47
CNC[C@H]1Oc2ncc(-c3ccc(OC)cc3)cc2C(=O)N([C@H](C)CO)C[C@H]1C	i	/
CCOC(=O)c1c(C2COc3ccccc3O2)csc1NC(=S)Nc1ccccc1 (stereo unspecified)	i	3
Cc1ccc([N+](=O)[O-])c(OCCCSc2ncccn2)c1	i	67*
COC(=O)COc1cccc(NC(=O)c2ccccc2Cl)c1	i	-1
Cc1nn2c(-c3cccc(NC(=O)CSc4nc5ccccc5o4)c3)nnc2c2ccccc12	i	74*
CS(=O)(=O)N(CC(=O)Nc1ccc(C(F)(F)F)cc1)c1cccc([N+](=O)[O-])c1	i	-49
CC(C)=CCN(CC#Cc1ccccc1)[C@H](CO)c1ccccc1	i	/
N#Cc1c[nH]c2ccc(NC(=O)/C=C/c3ccc(OC(F)(F)F)cc3)cc12	i	18
O=C(CSc1nnc(-c2ccccc2Br)o1)c1ccc2c(c1)OCCO2	i	15
COC(=O)c1ccc(COc2ccc3c(C)cc(=O)oc3c2)o1	i	63*
CNC[C@@H]1Oc2ccc(NS(=O)(=O)c3cccs3)cc2CC(=O)N([C@H](C)CO)C[C@H]1C	+	-3
COc1ccc(CNC(=O)CCn2c(=O)c3sccc3n(Cc3cc(C)ccc3C)c2=O)cc1	i	-8
O=C(c1ccco1)n1nc(-c2ccc(Cl)cc2)nc1NCc1ccco1	i	44
C[C@H](CO)N1C[C@H](C)[C@@H](CN(C)CC2CCCCC2)OCc2cn(nn2)CCCC1=O	+	/
Cc1ccccc1/C=C1\Sc2ccccc2N(CC(=O)NC(C)c2ccccc2)C1=O (stereo unspecified)	i	-5
COc1ccc(C(Nc2cccc(C)n2)c2ccc3ccc(C)nc3c2O)c(OC)c1OC (stereo unspecified)	i	-20
O=[N+]([O-])c1cccc(NC(=S)NCCn2cc(Cl)cn2)c1	i	-4
Cc1ccc(N(CC(N)=O)S(C)(=O)=O)c(C)c1	i	-7
C[C@H](CO)N1C[C@H](C)[C@@H](CN(C)C(=O)Nc2ccccc2)Oc2ccc(NC(=O)Cn3cnnn3)cc2CC1=O	+	8
Cc1c(Cl)cccc1NC(=O)COc1ccc(C(=O)Nc2cccc(C(F)(F)F)c2)cc1	i	-30
N#Cc1c(C(F)(F)F)cc(-c2ccc(Br)cc2)nc1SCCC(=O)O	i	-26
SMILES	ID4 SMM	mut p53 react
C[C@H]1CN([C@@H](C)CO)C(=O)CCCn2nncc2CO[C@@H]1CN(C)C(=O)Nc1ccccc1F	i	13
CCOC(=O)Cc1cc(C(=O)c2ccc(OC)cc2)sc1-c1ccc(OC)cc1	i	4
O=C(CSc1nnc(-c2cccc3ccccc23)n1-c1ccccc1)NC1CC1	i	-11
Cc1cccc(-c2nnc(SCC(=O)Nc3cccc(C)c3C)n2C)c1	i	8
Cc1ccc(NS(=O)(=O)c2cc(C(=O)Nc3ccccc3C(=O)N3CCCC3)ccc2C)c(C)c1	i	-7
COc1ccc(OCC(=O)Nc2ccc3nn(-c4ccc(Cl)cc4)nc3c2)cc1	i	39
CC(Oc1ccc(Cl)cc1Cl)C(=O)NC(=S)Nc1cccc(NC(=O)c2cccs2)c1 (stereo unspecified)	i	-7
OCc1nc2ccccc2n1CC(O)Cn1ccc2ccccc21 (stereo unspecified)	i	-15
CS(=O)(=O)N1CCN(C(=S)NCc2ccco2)CC1	i	14
Nc1nnc(SCC(=O)c2ccc3ccccc3c2)s1	i	95*
Cc1ccc2c(c1)NC(C(F)(F)F)(C(F)(F)F)NC2=O	i	-2
CCn1c(SCC(=O)Nc2cccc(SC)c2)nnc1-c1ccc(Br)cc1	i	-10
COc1ccc(OCC(=O)Nc2ccc(OC)cc2[N+](=O)[O-])cc1	i	98*
c1csc(-c2nn3c(C4COc5ccccc5O4)nnc3s2)c1 (stereo unspecified)	i	68*
